This note sets out measurements from PubChem BioAssay (EPA / NIEHS).

In assay [1] the target is Paired box protein Pax-6 (Homo sapiens) (UniProt P26367). Kind of assay: ATG_Pax6_CIS: Attagene CIS-FACTORIAL HepG2 Assay for human Paired Box 6 (PAX6) (AID 2282956). Particulars: HepG2 CIS-FACTORIAL PAX6 reporter transcription, RNA readout; actives raise or lower the signal. Summed up: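 Multiplexed cis-reporter HepG2 system; 24 h treatment; reporter mRNA read by RT-PCR/CE fluorescence; bidirectional fit vs DMSO.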
Sequence of Paired box protein Pax-6 (Homo sapiens) (P26367 whole entry, looked up): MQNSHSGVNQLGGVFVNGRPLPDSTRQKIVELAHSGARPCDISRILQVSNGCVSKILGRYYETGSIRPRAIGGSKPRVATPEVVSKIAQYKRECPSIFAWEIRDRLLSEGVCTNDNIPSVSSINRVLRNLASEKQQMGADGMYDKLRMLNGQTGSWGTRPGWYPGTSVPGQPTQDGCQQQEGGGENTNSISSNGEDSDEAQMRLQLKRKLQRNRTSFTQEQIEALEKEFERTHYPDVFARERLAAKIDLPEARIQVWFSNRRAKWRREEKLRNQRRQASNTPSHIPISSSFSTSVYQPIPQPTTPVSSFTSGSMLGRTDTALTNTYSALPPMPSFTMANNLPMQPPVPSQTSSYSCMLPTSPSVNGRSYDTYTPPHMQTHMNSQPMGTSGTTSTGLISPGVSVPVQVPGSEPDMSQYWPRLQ

Assay [2] can be described thus: ATG_PXRE_CIS: Attagene CIS-FACTORIAL HepG2 Assay for human Pregnane X Receptor Element (PXRE) (AID 2282957). As to conditions: HepG2 Attagene CIS-FACTORIAL PXRE reporter, mRNA; actives raise or lower the signal. Summed up: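 HepG2 cells transiently transfected with cis-regulated multiple reporter transcription units; endogenous factor activity measured as reporter mRNA 24 h after dosing. RT-PCR, fluorescent primer extension, HpaI digestion, capillary electrophoresis; bidirectional fit versus DMSO baseline.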

Assay [3] is described as follows: ATG_PPRE_CIS: Attagene CIS-FACTORIAL HepG2 Assay for human Peroxisome Proliferator-activated Response Element (PPRE) (AID 2282958). As to conditions: HepG2 PPRE cis-element reporter, Attagene transcription factor profiling; actives raise or lower the signal. Summed up:
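After human HepG2 hepatoma cells were transiently transfected with cis-promoter reporter constructs, they were exposed to test chemicals for 24 hours. Reporter RNA was then reverse-transcribed, PCR-amplified, FAM-labeled, HpaI-digested and quantified by capillary electrophoresis.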

Assay [4] in a line: ATG_RORE_CIS: Attagene CIS-FACTORIAL HepG2 Assay for human RAR-related Orphan Receptor Element (RORE) (AID 2282959). Particulars: HepG2 Attagene cis-factorial RORE reporter, mRNA; actives raise or lower the signal. The method, boiled down:
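Measured here: transcript induction of a cis-regulated reporter in HepG2 cells transiently transfected via FuGene 6. After 24 h, RNA was processed by RT-PCR and fluorescent capillary electrophoresis; DMSO defined baseline activity.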

Assay [5] is described as follows: ATG_Sox_CIS: Attagene CIS-FACTORIAL HepG2 Assay for human SRY-box transcription factor (SOX) (AID 2282960). As to conditions: HepG2 Attagene cis-factorial SOX reporter, mRNA; actives raise or lower the signal. The method, boiled down: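 Using transiently transfected HepG2 cells, reporter transcription driven by cis elements was assessed 24 h after dosing. Signal was fluorescence of capillary-separated RT-PCR products, with DMSO defining baseline activity.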

The target of assay [6] is Transcription factor Sp1 (Homo sapiens) (UniProt P08047). Nature of the assay: ATG_Sp1_CIS: Attagene CIS-FACTORIAL HepG2 Assay for human Specificity Protein 1 (Sp1) (AID 2282961). As to conditions: HepG2 Sp1 cis-reporter transcription, actives raise or lower the signal. Summed up: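 After transient transfection of HepG2 cells with cis-promoter reporter units and 24 h chemical treatment, reporter transcripts were quantified by RT-PCR and capillary electrophoresis fluorescence. Gain- and loss-of-signal fitted against DMSO.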
Sequence of Transcription factor Sp1 (Homo sapiens) (P08047 whole entry, looked up): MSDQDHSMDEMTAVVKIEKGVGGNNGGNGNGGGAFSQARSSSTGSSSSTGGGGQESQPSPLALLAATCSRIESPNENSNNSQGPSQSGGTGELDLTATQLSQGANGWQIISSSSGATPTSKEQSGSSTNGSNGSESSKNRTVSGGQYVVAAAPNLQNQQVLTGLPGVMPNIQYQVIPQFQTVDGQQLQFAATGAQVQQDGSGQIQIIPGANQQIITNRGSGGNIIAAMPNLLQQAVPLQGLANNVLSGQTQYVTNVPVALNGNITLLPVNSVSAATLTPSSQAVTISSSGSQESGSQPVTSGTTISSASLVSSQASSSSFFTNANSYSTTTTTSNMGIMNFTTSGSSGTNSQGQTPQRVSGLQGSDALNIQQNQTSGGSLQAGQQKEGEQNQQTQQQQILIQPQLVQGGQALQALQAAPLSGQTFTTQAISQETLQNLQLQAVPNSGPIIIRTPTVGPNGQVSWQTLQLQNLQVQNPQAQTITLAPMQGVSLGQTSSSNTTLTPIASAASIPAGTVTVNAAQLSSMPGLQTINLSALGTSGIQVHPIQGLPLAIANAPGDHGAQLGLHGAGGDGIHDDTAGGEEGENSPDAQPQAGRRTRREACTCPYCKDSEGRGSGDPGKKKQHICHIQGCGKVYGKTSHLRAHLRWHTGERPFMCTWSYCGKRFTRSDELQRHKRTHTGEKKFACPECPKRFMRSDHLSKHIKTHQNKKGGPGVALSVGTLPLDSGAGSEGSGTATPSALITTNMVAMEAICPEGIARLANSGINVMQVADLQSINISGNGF

Assay [7] in a line: ATG_SREBP_CIS: Attagene CIS-FACTORIAL HepG2 Assay for human Sterol Regulatory Element Binding (SREBP) (AID 2282962). As to conditions: HepG2 Attagene cis-factorial SREBP reporter, mRNA; actives raise or lower the signal. Summed up:
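mRNA induction of transfected cis-promoter reporters in HepG2 cells, 24 h post-dose. Detection: RT-PCR with 6-FAM-labelled products, HpaI digest, capillary electrophoresis. DMSO served as negative control and baseline.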

Assay [8] can be described thus: ATG_TA_CIS: Attagene CIS-FACTORIAL HepG2 Assay for human TA Basal Promoter (AID 2282964). Particulars: HepG2 Attagene CIS-factorial TA basal promoter reporter; actives raise or lower the signal. The method, boiled down:
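Background internal-marker endpoint from a 52-component HepG2 cis-reporter panel. Cells treated 24 h; reporter transcripts quantified via RT-PCR and CE fluorescence against DMSO baseline.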

Assay [9] can be described thus: ATG_TCF_b_cat_CIS: Attagene CIS-FACTORIAL HepG2 Assay for human T-Cell-Factor with beta-catenin (TCF/b-cat) (AID 2282965). As to conditions: HepG2 TCF/beta-catenin cis-reporter transcription, actives raise or lower the signal. Summed up: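 HepG2, transient MRTU transfection, cis-element-driven reporters (endogenous TFs). 24 h compound exposure. Readout: reporter mRNA by RT-PCR + 6-FAM primer extension, HpaI digest, capillary electrophoresis. Gain/loss fit vs DMSO baseline.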

A short description of assay [10]: ATG_TAL_CIS: Attagene CIS-FACTORIAL HepG2 Assay for human TAL Basal Promoter (AID 2282966).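 Further: background control endpoint measuring basal TAL promoter reporter mRNA not a specific factor.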 Particulars: HepG2 Attagene cis-factorial TAL promoter reporter; actives raise or lower the signal. The method, boiled down:
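HepG2 cells were transiently transfected with promoter-driven multiplexed reporter units and dosed for 24 h. Reporter mRNA was measured by RT-PCR with capillary electrophoresis fluorescence; bidirectional fits used DMSO as baseline, serving as a background control.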

The nature of assay [11]: ATG_TGFb_CIS: Attagene CIS-FACTORIAL HepG2 Assay for human Transforming Growth Factor (TGF) (AID 2282967). Particulars: HepG2 Attagene CIS TGFb reporter, mRNA transcription; actives raise or lower the signal. The method, boiled down: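 Liver HepG2 line, cis-factorial reporter panel, 24 h dosing. Quantitation: RT-PCR products labeled with 6-FAM, cut with HpaI, resolved by capillary electrophoresis; DMSO-referenced bidirectional analysis.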

The nature of assay [12]: ATG_VDRE_CIS: Attagene CIS-FACTORIAL HepG2 Assay for human Vitamin D Receptor Element (VDRE) (AID 2282968). As to conditions: HepG2 VDRE cis-reporter transcription, actives raise or lower the signal. The method, boiled down:
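Cell-based multiplexed reporter format in human liver HepG2 cells, 24 h post-dose. Fluorescence from capillary electrophoresis of reporter cDNA gives the signal, with DMSO as negative control and baseline.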

Assay [13] has as its target Nuclear receptor subfamily 1 group I member 3 (Homo sapiens) (UniProt Q14994). Kind of assay: ATG_CAR_TRANS: Attagene TRANS-FACTORIAL HepG2 Assay for human Constitutive Androstane Receptor (CAR) (AID 2282969; active means hit-call score of the fitted dose curve at least 0.9, where 1 is the maximum;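 further: activators raise reporter mRNA above DMSO so AC50 marks induction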). As to conditions: HepG2 Attagene TRANS-FACTORIAL CAR reporter. Summed up:
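HepG2 cells transiently transfected with GAL4-UAS reporter units; TRANS format reads activity of exogenous chimeric NR-Gal4 protein. After 24 h dosing, reporter mRNA quantified by RT-PCR, 6-FAM labelling and capillary electrophoresis; gain of signal fitted against DMSO.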

The target of assay [14] is Estrogen receptor (Homo sapiens) (UniProt P03372). Kind of assay: ATG_ERa_TRANS: Attagene TRANS-FACTORIAL HepG2 Assay for human Estrogen Receptor alpha (ERa) (AID 2282970; active means hit-call score of the fitted dose curve at least 0.9, where 1 is the maximum). Particulars: HepG2 Attagene TRANS ERa GAL4 reporter, mRNA. Summed up: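 HepG2 cells transiently transfected with multiplexed GAL4-UAS reporter units; ERa activity read via exogenous chimeric NR-Gal4 protein. After 24 hour compound exposure, reporter mRNA measured by RT-PCR with 6-FAM labelling and capillary electrophoresis; gain-of-signal fitted relative to DMSO.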
Sequence of Estrogen receptor (Homo sapiens) (P03372 whole entry, looked up, the tested form may be a part): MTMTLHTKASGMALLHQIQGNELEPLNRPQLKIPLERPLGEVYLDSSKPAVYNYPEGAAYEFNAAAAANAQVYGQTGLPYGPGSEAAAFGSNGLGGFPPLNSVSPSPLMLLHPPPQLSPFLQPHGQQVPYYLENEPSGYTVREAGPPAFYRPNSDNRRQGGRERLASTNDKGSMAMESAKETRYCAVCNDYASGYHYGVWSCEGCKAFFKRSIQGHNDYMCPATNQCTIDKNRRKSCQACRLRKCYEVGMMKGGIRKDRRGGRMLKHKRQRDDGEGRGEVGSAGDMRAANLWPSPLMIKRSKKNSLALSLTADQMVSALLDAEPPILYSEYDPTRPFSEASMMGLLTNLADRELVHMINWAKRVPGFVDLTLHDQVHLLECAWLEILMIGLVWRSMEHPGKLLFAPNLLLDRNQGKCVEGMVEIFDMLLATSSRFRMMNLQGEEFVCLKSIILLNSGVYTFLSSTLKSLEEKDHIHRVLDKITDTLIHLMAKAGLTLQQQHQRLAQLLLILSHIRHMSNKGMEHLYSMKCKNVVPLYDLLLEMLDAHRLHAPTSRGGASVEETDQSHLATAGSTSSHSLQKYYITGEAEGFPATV

Assay [15] in a line: ATG_GAL4_TRANS: Attagene TRANS-FACTORIAL HepG2 Assay for GAL4 (Internal Marker) (AID 2282976; active means hit-call score of the fitted dose curve at least 0.9, where 1 is the maximum). As to conditions: HepG2 Attagene TRANS GAL4 internal marker reporter. The method, boiled down:
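HepG2 cells transiently transfected with multiplexed GAL4-UAS reporter constructs were dosed for 24 h. Reporter mRNA was measured by RT-PCR, 6-FAM primer extension, HpaI digestion and capillary electrophoresis, and gain of signal was fitted relative to DMSO.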

Assay [16] concerns the target Estrogen-related receptor gamma (Homo sapiens) (UniProt P62508). Kind of assay: ATG_ERRg_TRANS: Attagene TRANS-FACTORIAL HepG2 Assay for human Estrogen-Related Receptor gamma (ERRg) (AID 2282977; active means hit-call score of the fitted dose curve at least 0.9, where 1 is the maximum;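 further: hits increase reporter signal over DMSO so potencies reflect activators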). As to conditions: HepG2 Attagene TRANS reporter, ERRg transactivation. Summed up: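 Transient HepG2 transfectants, 24 h compound exposure, GAL4-UAS reporter mRNA by RT-PCR/6-FAM labelling/capillary electrophoresis; positive direction vs DMSO.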

The target of assay [17] is Signal transducer and activator of transcription 3 (Homo sapiens) (UniProt P40763). Nature of the assay: ATG_STAT3_CIS: Attagene CIS-FACTORIAL HepG2 Assay for human Signal Transducer and Activator of Transcription 3 (STAT3) (AID 2282963). As to conditions: HepG2, Attagene cis-factorial STAT3 reporter transcription; actives raise or lower the signal. Summed up:
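Values derive from bidirectional fits relative to DMSO of reporter mRNA levels, measured by RT-PCR with capillary electrophoresis, in HepG2 cells carrying transiently transfected cis-regulated reporter units and exposed 24 h.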

The target in assay [18] is X-box-binding protein 1 (Homo sapiens) (UniProt P17861). Kind of assay: ATG_Xbp1_CIS: Attagene CIS-FACTORIAL HepG2 Assay for human X-box Binding Protein 1 (XBP1) (AID 2282972). As to conditions: HepG2 XBP1 cis-element reporter, Attagene multiplex; actives raise or lower the signal. Summed up:
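Fluorescence-labelled cDNA fragments from reporter transcripts, separated by capillary electrophoresis, give the signal. Source: HepG2 cells transfected with promoter-driven reporter units, harvested 24 h post-dose. DMSO served as reference for bidirectional curve fitting.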

Assay [19] in a line: ATG_M_19_TRANS: Attagene TRANS-FACTORIAL HepG2 Assay for M19 Transcription Factor (Internal Marker) (AID 2282974; active means hit-call score of the fitted dose curve at least 0.9, where 1 is the maximum). As to conditions: HepG2 Attagene TRANS-FACTORIAL M19 internal marker reporter. The method, boiled down:
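Gain-of-signal in reporter mRNA, relative to DMSO, was scored from capillary electrophoresis fluorescence. HepG2 cells carried transiently transfected multiple reporter transcription units and were incubated with test chemicals for 24 h.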

Assay [20] concerns the target Steroid hormone receptor ERR1 (Homo sapiens) (UniProt P11474). Nature of the assay: ATG_ERRa_TRANS: Attagene TRANS-FACTORIAL HepG2 Assay for human Estrogen-Related Receptor alpha (ERRa) (AID 2282971; active means hit-call score of the fitted dose curve at least 0.9, where 1 is the maximum). Particulars: HepG2 Attagene TRANS reporter, ERRa transactivation. Summed up:
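HepG2 cells transiently transfected with multiplexed GAL4-UAS reporter units reading chimeric ERRa-Gal4 activity; 24 h compound exposure. Reporter mRNA measured by RT-PCR, 6-FAM labelling, HpaI digest and capillary electrophoresis; gain of signal fitted versus DMSO baseline.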

One may read the AC50 as the midpoint of the concentration-response curve, whichever way the signal moves.

Inconclusive results are not listed. The source made the active and inactive calls. How the source made its calls, unless noted: active means hit-call score of the fitted dose curve at least 0.9, where 1 is the maximum; inactive means score below 0.9.

Sequence of Nuclear receptor subfamily 1 group I member 3 (Homo sapiens) (Q14994 whole entry, looked up, the tested form may be a part): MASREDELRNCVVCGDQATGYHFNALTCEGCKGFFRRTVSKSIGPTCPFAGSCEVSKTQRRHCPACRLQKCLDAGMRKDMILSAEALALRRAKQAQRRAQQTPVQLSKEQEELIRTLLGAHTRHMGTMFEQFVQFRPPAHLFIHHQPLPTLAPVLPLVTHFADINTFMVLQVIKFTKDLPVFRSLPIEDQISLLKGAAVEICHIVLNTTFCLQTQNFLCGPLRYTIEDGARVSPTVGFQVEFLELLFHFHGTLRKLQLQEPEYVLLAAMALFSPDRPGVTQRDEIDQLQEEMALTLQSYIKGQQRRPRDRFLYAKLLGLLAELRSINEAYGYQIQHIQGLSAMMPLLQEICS
Sequence of Estrogen-related receptor gamma (Homo sapiens) (P62508 whole entry, looked up, the tested form may be a part): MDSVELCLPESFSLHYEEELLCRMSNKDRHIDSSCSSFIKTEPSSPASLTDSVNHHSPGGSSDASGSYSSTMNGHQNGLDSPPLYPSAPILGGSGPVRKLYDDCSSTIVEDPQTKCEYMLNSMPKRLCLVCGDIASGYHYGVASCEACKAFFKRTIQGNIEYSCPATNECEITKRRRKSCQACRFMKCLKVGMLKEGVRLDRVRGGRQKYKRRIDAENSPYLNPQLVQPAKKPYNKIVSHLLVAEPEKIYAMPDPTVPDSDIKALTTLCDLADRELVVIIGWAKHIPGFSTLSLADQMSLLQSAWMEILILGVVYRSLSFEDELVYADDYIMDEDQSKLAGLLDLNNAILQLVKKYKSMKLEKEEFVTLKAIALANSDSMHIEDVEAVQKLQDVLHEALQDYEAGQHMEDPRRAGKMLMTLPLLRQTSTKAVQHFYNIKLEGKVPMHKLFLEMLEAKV
Sequence of X-box-binding protein 1 (Homo sapiens) (P17861 whole entry, looked up, the tested form may be a part): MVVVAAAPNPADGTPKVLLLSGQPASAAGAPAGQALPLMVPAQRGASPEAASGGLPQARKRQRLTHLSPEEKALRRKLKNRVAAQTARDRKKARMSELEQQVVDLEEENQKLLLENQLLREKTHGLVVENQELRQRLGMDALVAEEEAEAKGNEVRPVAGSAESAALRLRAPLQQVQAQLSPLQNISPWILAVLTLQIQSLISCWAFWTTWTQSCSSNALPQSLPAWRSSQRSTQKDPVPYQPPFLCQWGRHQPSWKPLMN
Sequence of Signal transducer and activator of transcription 3 (Homo sapiens) (P40763 whole entry, looked up): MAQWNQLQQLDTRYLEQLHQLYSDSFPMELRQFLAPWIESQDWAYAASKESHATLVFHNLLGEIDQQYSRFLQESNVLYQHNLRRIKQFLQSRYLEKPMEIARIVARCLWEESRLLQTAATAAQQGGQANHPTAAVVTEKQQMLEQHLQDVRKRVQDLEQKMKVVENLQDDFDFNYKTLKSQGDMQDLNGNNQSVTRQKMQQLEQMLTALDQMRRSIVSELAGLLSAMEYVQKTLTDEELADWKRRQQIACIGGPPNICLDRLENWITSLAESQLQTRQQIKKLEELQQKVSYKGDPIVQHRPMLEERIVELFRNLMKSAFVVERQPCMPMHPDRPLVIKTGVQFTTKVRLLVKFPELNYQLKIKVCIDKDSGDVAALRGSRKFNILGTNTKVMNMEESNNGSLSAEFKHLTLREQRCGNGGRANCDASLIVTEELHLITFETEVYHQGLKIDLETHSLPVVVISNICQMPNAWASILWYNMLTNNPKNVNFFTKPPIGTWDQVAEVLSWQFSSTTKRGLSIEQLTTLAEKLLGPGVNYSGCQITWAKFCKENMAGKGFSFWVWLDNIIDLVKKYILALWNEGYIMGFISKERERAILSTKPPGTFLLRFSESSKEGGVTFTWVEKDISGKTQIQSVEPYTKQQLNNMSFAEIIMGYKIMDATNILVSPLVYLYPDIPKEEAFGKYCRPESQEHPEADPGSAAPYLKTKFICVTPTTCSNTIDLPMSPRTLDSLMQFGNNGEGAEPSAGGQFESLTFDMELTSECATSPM
Sequence of Steroid hormone receptor ERR1 (Homo sapiens) (P11474 whole entry, looked up, the tested form may be a part): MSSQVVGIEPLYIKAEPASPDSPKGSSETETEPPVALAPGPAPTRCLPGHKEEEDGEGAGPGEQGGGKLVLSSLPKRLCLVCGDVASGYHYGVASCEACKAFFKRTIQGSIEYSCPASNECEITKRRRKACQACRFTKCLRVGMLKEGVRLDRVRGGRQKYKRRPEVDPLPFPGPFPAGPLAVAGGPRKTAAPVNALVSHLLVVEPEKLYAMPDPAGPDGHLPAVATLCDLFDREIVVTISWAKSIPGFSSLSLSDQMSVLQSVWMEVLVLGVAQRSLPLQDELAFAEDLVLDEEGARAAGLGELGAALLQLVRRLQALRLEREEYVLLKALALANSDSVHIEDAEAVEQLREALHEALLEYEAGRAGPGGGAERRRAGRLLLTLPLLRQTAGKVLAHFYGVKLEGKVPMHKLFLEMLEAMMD

Turning to `O=C1CCCCCN1SSN1CCCCCC1=O`, the AC50 is 156 µM (active) in [1], 183 µM (active) in assay [5], 167 µM (active) in assay [6] and 161 µM (active) in assay [7]. The molecule was called inactive in assay [2], in assay [3], in assay [4], in [8], in assay [9] and in assay [10]. Also, the result in assay [11], in assay [12], in [13], in assay [14], in [15] and in assay [16] was inactive.
Regarding `CC1=NN(c2cc(S(=O)(=O)O)ccc2Cl)C(=O)C1N=Nc1ccccc1` (configuration not stated), the call in assay [1], in [2], in assay [3], in assay [4], in [5] and in assay [6] was inactive. The result in assay [7], in assay [17], in assay [9], in assay [10], in [11] and in assay [12] was inactive. Moreover, the outcome in assay [18], in assay [19] and in assay [15] was inactive.
Turning to `CC(=O)OCc1ccco1`, the outcome in assay [1], in assay [2], in assay [3], in assay [4], in [5] and in assay [6] was inactive. The result in assay [7], in assay [17], in assay [8], in [10], in assay [11] and in assay [12] was inactive. In addition, the call in assay [13], in [14], in [20], in [18], in [15] and in assay [16] was inactive.
For the molecule `CCN(CCO)c1cccc(C)c1`, the molecule was classed as inactive in assay [1], in [3], in assay [4], in [5], in assay [6] and in assay [7]. The molecule was called inactive in [17], in assay [8], in [10], in [12], in assay [13] and in [14]. The molecule was classed as inactive in assay [20], in assay [18], in assay [19], in assay [15] and in assay [16]. In addition, the AC50 in assay [2] was 27.8 µM (active).
